What was measured:
Settings in all cases: concentration: 1 μM, replicates: in singlicate; n = 1
ADCK4 = system: ADCK4
AKT1 = system: AKT1
AKT2 = system: AKT2
AKT3 = system: AKT3
ALK = system: ALK
AMPK-alpha1 = system: T1, AMPK-alpha1
T1 construct: gene PRKAA1

AMPK-alpha2 = system: T2, AMPK-alpha2
T2 construct: gene PRKAA2

ANKK1 = system: ANKK1
ARK5 = system: T3, ARK5
T3 construct: gene NUAK1

ASK1 = system: T4, ASK1
T4 construct: gene MAP3K5
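Also: KINOMEscan kinase panel screen.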

Row | SMILES | %Inh (ADCK4) [%] | %Inh (AKT1) [%] | %Inh (AKT2) [%] | %Inh (AKT3) [%] | %Inh (ALK) [%] | %Inh (AMPK-alpha1) [%] | %Inh (AMPK-alpha2) [%] | %Inh (ANKK1) [%] | %Inh (ARK5) [%] | %Inh (ASK1) [%]
1 | COc1cccc(C2=C(Nc3cccc(O)c3)C(=O)NC2=O)c1 [SB-390771] | 32 | 0 | 7 | 0 | 4 | 16 | 3 | 0 | 12 | 7
2 | COc1cc(Nc2nccc(N3CCC(NS(=O)(=O)c4ccc(NC(C)=O)cc4)CC3)n2)cc(OC)c1OC [GSK1379825] | 96.2 | 0 | 15 | 0 | 32 | 17 | 50 | 0 | 43 | 0
3 | COc1cc(Nc2nccc(N3CCC(NC(=O)Nc4ccc5c(c4)OCO5)C3)n2)cc(OC)c1OC (stereo not drawn) [GSK1379766] | 69 | 0 | 2 | 0 | 63 | 2 | 10 | 36 | 24 | 4
4 | COc1cccc(-c2nc(-c3ccccc3)[nH]c2-c2ccncc2)c1 [SB-610250] | 77 | 0 | 0 | 0 | 18 | 17 | 2 | 0 | 0 | 2
5 | Cc1cc(-c2c(-c3ccc(F)cc3)ncn2CCCN2CCOCC2)nc(N)n1 [SB-222517] | 0 | 16 | 0 | 23 | 0 | 10 | 27 | 0 | 0 | 0
6 | CN(C)CCNS(=O)(=O)c1ccc(-c2ccnc3[nH]ccc23)cc1 [GSK977620] | 0 | 57 | 18 | 75 | 50 | 53 | 43 | 0 | 39 | 0
7 | Cn1cc(-c2ccc3c(c2)CCN3C(=O)Cc2cc(F)cc(F)c2F)c2c(N)ncnc21 [GSK2634140] | 19 | 0 | 0 | 0 | 8 | 18 | 13 | 12 | 20 | 0
8 | CSc1ccc(NC2=C(c3ccc(Cl)cc3)C(=O)NC2=O)cc1 [SB-317658] | 0 | 9 | 8 | 10 | 0 | 23 | 30 | 3 | 0 | 0
9 | Cc1cc(-c2ccnc(Nc3cccc(C#N)c3)n2)cc(C)c1O [GSK1440913] | 72 | 0 | 0 | 0 | 7 | 17 | 32 | 9 | 23 | 0
10 | Cc1ccccc1CC(=O)N1CCc2cc(-c3cn(C)c4ncnc(N)c34)ccc21 [GSK2603346] | 3 | 0 | 4 | 0 | 20 | 18 | 23 | 0 | 42 | 30
11 | CCOc1nccc(-c2c(-c3ccc(F)cc3)ncn2C2CCNCC2)n1 [SB-249175] | 8 | 0 | 0 | 16 | 52 | 1 | 5 | 0 | 7 | 0
12 | COc1cccc(CC(=O)N2CCc3cc(-c4cn(C)c5ncnc(N)c45)ccc32)c1 [GSK2608899] | 0 | 0 | 8 | 27 | 5 | 15 | 25 | 6 | 19 | 14
13 | N#Cc1cnc2cc(-c3cnc(CNCCN4CCOCC4)s3)ccc2c1Nc1ccc(Oc2ccccc2)cc1 [GW664114] | 36 | 0 | 0 | 0 | 34 | 21 | 30 | 45 | 10 | 5
14 | Fc1cc(Cl)ccc1Nc1ccnc2cc(-c3ccc(CN4CCSCC4)o3)ccc12 [GW560106] | 31 | 0 | 2 | 0 | 28 | 3 | 18 | 14 | 13 | 0
15 | COC(=O)Nc1nc2ccc(Oc3ccc(NC(=O)Nc4cc(C(F)(F)F)ccc4F)cc3)cc2[nH]1.Cl [GW654607] | 54 | 0 | 100 | 0 | 18 | 19 | 15 | 13 | 9 | 12
16 | O=C(Nc1n[nH]c2cc(-c3cccs3)ccc12)C1CC1 [SB-731284] | 0 | 0 | 0 | 0 | 28 | 0 | 0 | 45 | 0 | 0
17 | COc1cccc(NC(=O)NCCNc2ccnc(Nc3ccc(F)cc3)n2)c1 [GSK1379879] | 41 | 0 | 0 | 0 | 36 | 0 | 0 | 14 | 16 | 20
18 | Cc1cccc(Nc2nc(NCCN)ncc2C(N)=O)c1 [GSK1292139] | 42 | 0 | 0 | 0 | 46 | 0 | 0 | 94.9 | 64 | 0
19 | CCNc1nccc(-c2c(-c3ccc(F)cc3)ncn2C2CCN(C)CC2)n1 | 8 | 4 | 0 | 0 | 0 | 0 | 0 | 0 | 0 | 15
20 | CCn1cnc2c(NCc3ccccc3)ncnc21 [SKF-96418] | 0 | 0 | 0 | 0 | 0 | 3 | 0 | 0 | 0 | 0
21 | Cc1ccc(O)cc1Nc1ccnc2ccc(C(C)(C)C)cc12 [GW856805] | 88 | 27 | 29 | 18 | 44 | 8 | 19 | 7 | 0 | 1
22 | Cl.Cl.NC(CNC(=O)c1cc(Br)c(-c2ccnc3[nH]ccc23)s1)c1ccccc1 (stereo not drawn) [GSK1322949] | 76 | 66 | 15 | 88 | 59 | 73 | 46 | 38 | 0 | 0
23 | Cl.O=C(Nc1ccc(Oc2ccc3[nH]c(NC(=O)c4ccco4)nc3c2)cc1)Nc1cc(C(F)(F)F)ccc1F [GW683134] | 0 | 0 | 12 | 0 | 27 | 0 | 16 | 1 | 12 | 0
24 | Cc1ccc(NC(=O)c2ccc(Cl)c(Cl)c2)cc1-c1ccc(C(=O)Nc2ccncc2)cc1 [GSK1398460] | 20 | 0 | 15 | 0 | 41 | 21 | 21 | 18 | 10 | 16
25 | CN(C)CCOc1ccc(-c2cc(-c3ccc(Cl)c(O)c3)c(-c3ccncc3)[nH]2)cc1.Cl.Cl [SB-684387] | 21 | 0 | 0 | 55 | 18 | 0 | 11 | 8 | 1 | 15
26 | Cn1cc(-c2ccc3c(c2)CCN3C(=O)Cc2cc(F)cc(C(F)(F)F)c2)c2c(N)ncnc21 [GSK2635225] | 10 | 0 | 0 | 0 | 0 | 3 | 21 | 25 | 15 | 0
27 | CC(C)c1nc(-c2ccc(F)c(NS(=O)(=O)c3c(F)cccc3F)c2)c(-c2ccnc(Nc3ccc(N4CCOCC4)nc3)n2)s1 [GSK1804250] | 88 | 0 | 13 | 2 | 26 | 59 | 69 | 23 | 21 | 0
28 | COC(=O)Nc1nc2ccc(Oc3ccc(CC(=O)Nc4cc(C(F)(F)F)ccc4F)cc3)cc2[nH]1 [GW680903] | 42 | 0 | 0 | 0 | 36 | 0 | 0 | 1 | 7 | 3
29 | O=C(Nc1n[nH]c2nc(-c3ccccc3O)ccc12)C1CC1 [SB-711880] | 17 | 0 | 0 | 0 | 0 | 90 | 0 | 0 | 0 | 0
30 | Nc1ncnc2scc(-c3ccc(NC(=O)Cc4cc(F)ccc4F)cc3)c12.O=C(O)C(F)(F)F [SB-731254-M] | 3 | 0 | 0 | 9 | 18 | 18 | 11 | 49 | 2 | 10
